Where a chain is given by its changes, count along the chain named.
What was measured:
Assay in all cases: PBM; 200 nM protein, PBS
Conditions in all cases: dsDNA, one strand shown
[1] = biological target: ALX3 (Homo sapiens, UniProt O95076 139-225, N203Q)
[2] = biological target: ALX3 (Homo sapiens, UniProt O95076 139-225)
[3] = biological target: ALX3 (Homo sapiens, UniProt O95076 139-225, L168Q)
[4] = biological target: ALX3 (Homo sapiens, UniProt O95076 139-225, L168V)
[5] = biological target: ALX3 (Homo sapiens, UniProt O95076 139-225, N203S)
Chain of ALX3 (Homo sapiens, UniProt O95076 139-225, N203S) (O95076 139-225 N203S): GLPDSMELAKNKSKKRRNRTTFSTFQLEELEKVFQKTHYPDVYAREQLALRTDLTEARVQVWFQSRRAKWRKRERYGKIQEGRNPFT

[6] = biological target: T1, NKX2-6 (Homo sapiens, UniProt A6NCS4 118-204)
T1 sequence: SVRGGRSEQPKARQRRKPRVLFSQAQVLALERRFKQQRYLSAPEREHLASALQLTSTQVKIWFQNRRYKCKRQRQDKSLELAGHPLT

[7] = biological target: PROP1 (Homo sapiens, UniProt O75360 56-141)
Chain of PROP1 (Homo sapiens, UniProt O75360 56-141) (O75360 56-141): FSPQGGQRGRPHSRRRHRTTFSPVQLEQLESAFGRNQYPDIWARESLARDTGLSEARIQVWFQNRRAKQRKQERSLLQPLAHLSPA

[8] = biological target: PROP1 (Homo sapiens, UniProt O75360 56-141, R99H)
Chain of PROP1 (Homo sapiens, UniProt O75360 56-141, R99H) (O75360 56-141 R99H): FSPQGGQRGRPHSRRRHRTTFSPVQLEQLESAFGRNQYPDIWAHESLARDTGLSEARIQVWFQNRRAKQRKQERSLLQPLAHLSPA

[9] = biological target: T2, NKX2-6 (Homo sapiens, UniProt A6NCS4 118-204, F151L)
T2 sequence: T1 sequence with F34L

[10] = biological target: PROP1 (Homo sapiens, UniProt O75360 56-141, F88S)
Chain of PROP1 (Homo sapiens, UniProt O75360 56-141, F88S) (O75360 56-141 F88S): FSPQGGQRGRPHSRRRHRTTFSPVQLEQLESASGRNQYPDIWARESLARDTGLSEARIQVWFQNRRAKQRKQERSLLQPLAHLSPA

[11] = biological target: VAX1 (Homo sapiens, UniProt Q5SQQ9 86-172)
Chain of VAX1 (Homo sapiens, UniProt Q5SQQ9 86-172) (Q5SQQ9 86-172): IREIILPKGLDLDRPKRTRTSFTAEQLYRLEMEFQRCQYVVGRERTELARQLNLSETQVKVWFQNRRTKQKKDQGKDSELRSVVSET

[12] = biological target: VAX1 (Homo sapiens, UniProt Q5SQQ9 86-172, T142I)
Chain of VAX1 (Homo sapiens, UniProt Q5SQQ9 86-172, T142I) (Q5SQQ9 86-172 T142I): as the sequence (Q5SQQ9 86-172) above, with T57I counted along it

[13] = biological target: VAX1 (Homo sapiens, UniProt Q5SQQ9 86-172, K157R)
Chain of VAX1 (Homo sapiens, UniProt Q5SQQ9 86-172, K157R) (Q5SQQ9 86-172 K157R): as the sequence (Q5SQQ9 86-172) above, with K72R counted along it

[14] = biological target: HOXD13 (Homo sapiens, UniProt P35453 263-343, T313R)
Chain of HOXD13 (Homo sapiens, UniProt P35453 263-343, T313R) (P35453 263-343 T313R): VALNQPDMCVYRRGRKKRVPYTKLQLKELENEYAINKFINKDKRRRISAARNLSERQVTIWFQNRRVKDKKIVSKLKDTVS

[15] = biological target: HOXD13 (Homo sapiens, UniProt P35453 263-343)
Chain of HOXD13 (Homo sapiens, UniProt P35453 263-343) (P35453 263-343): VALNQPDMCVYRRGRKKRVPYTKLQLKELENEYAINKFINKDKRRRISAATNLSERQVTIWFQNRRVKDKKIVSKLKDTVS

[16] = biological target: HOXD13 (Homo sapiens, UniProt P35453 263-343, T313A)
Chain of HOXD13 (Homo sapiens, UniProt P35453 263-343, T313A) (P35453 263-343 T313A): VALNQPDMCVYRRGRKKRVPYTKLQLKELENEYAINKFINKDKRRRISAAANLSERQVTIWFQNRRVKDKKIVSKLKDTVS

[17] = biological target: HOXC9 (Homo sapiens, UniProt P31274 178-260, R222W)
Chain of HOXC9 (P31274 178-260 R222W): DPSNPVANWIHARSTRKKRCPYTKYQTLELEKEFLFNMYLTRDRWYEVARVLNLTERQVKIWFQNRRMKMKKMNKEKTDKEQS

Chain of ALX3 (Homo sapiens, UniProt O95076 139-225, L168Q) (O95076 139-225 L168Q): as the sequence (O95076 139-225 N203S) above, with L30Q, S65N counted along it
Chain of ALX3 (Homo sapiens, UniProt O95076 139-225, N203Q) (O95076 139-225 N203Q): as the sequence (O95076 139-225 N203S) above, with S65Q counted along it
Chain of ALX3 (Homo sapiens, UniProt O95076 139-225, L168V) (O95076 139-225 L168V): as the sequence (O95076 139-225 N203S) above, with L30V, S65N counted along it
Chain of ALX3 (Homo sapiens, UniProt O95076 139-225) (O95076 139-225): as the sequence (O95076 139-225 N203S) above, with S65N counted along it

**Q.** What does the source list for CCGCGGAC?
**A.** binding signal [1]: 7.74 upbm affinity estimate (log intensity, higher = more binding, comparable within an allelic series); binding signal [2]: 7.45 upbm affinity estimate (log intensity, higher = more binding, comparable within an allelic series); binding signal [3]: 7.7 upbm affinity estimate (log intensity, higher = more binding, comparable within an allelic series); binding signal [4]: 7.67 upbm affinity estimate (log intensity, higher = more binding, comparable within an allelic series); binding signal [5]: 7.75 upbm affinity estimate (log intensity, higher = more binding, comparable within an allelic series)

**Q.** With CGGCCCAG as the sequence, how does the binding signal [1] read?
**A.** The binding signal was 7.75 upbm affinity estimate (log intensity, higher = more binding, comparable within an allelic series).

**Q.** What about the binding signal [6] of the same sequence?
**A.** Its binding signal is 8.83 upbm affinity estimate (log intensity, higher = more binding, comparable within an allelic series).

**Q.** What about the binding signal [2] of the same sequence?
**A.** The binding signal was 7.72 upbm affinity estimate (log intensity, higher = more binding, comparable within an allelic series).

**Q.** And the binding signal [7]?
**A.** The binding signal was 6.51 upbm affinity estimate (log intensity, higher = more binding, comparable within an allelic series).

**Q.** What about the binding signal [8] of the same sequence?
**A.** The binding signal was 6.59 upbm affinity estimate (log intensity, higher = more binding, comparable within an allelic series).

**Q.** What about the binding signal [3] of the same sequence?
**A.** Its binding signal is 7.67 upbm affinity estimate (log intensity, higher = more binding, comparable within an allelic series).

**Q.** And the binding signal [9]?
**A.** Its binding signal is 9.1 upbm affinity estimate (log intensity, higher = more binding, comparable within an allelic series).

**Q.** What about the binding signal [4] of the same sequence?
**A.** The binding signal was 7.67 upbm affinity estimate (log intensity, higher = more binding, comparable within an allelic series).

**Q.** And the binding signal [10]?
**A.** The binding signal was 6.34 upbm affinity estimate (log intensity, higher = more binding, comparable within an allelic series).

**Q.** What about the binding signal [5] of the same sequence?
**A.** Its binding signal is 7.74 upbm affinity estimate (log intensity, higher = more binding, comparable within an allelic series).

**Q.** Which results are given for CCCCCCAA?
**A.** binding signal [1]: 7.79 upbm affinity estimate (log intensity, higher = more binding, comparable within an allelic series); binding signal [2]: 7.79 upbm affinity estimate (log intensity, higher = more binding, comparable within an allelic series); binding signal [3]: 7.64 upbm affinity estimate (log intensity, higher = more binding, comparable within an allelic series); binding signal [4]: 7.7 upbm affinity estimate (log intensity, higher = more binding, comparable within an allelic series); binding signal [5]: 7.81 upbm affinity estimate (log intensity, higher = more binding, comparable within an allelic series)

**Q.** Which results are given for CATATTAC?
**A.** binding signal [1]: 8.38 upbm affinity estimate (log intensity, higher = more binding, comparable within an allelic series); binding signal [2]: 10.5 upbm affinity estimate (log intensity, higher = more binding, comparable within an allelic series); binding signal [11]: 10.8 upbm affinity estimate (log intensity, higher = more binding, comparable within an allelic series); binding signal [12]: 10.4 upbm affinity estimate (log intensity, higher = more binding, comparable within an allelic series); binding signal [13]: 10.5 upbm affinity estimate (log intensity, higher = more binding, comparable within an allelic series)

**Q.** With ATAAATGG as the sequence, how does the binding signal [1] read?
**A.** The binding signal was 8.33 upbm affinity estimate (log intensity, higher = more binding, comparable within an allelic series).

**Q.** And the binding signal [2]?
**A.** Its binding signal is 9.85 upbm affinity estimate (log intensity, higher = more binding, comparable within an allelic series).

**Q.** What does the source list for ATTAAAAT?
**A.** binding signal [1]: 8.53 upbm affinity estimate (log intensity, higher = more binding, comparable within an allelic series); binding signal [14]: 10.6 upbm affinity estimate (log intensity, higher = more binding, comparable within an allelic series); binding signal [15]: 11.4 upbm affinity estimate (log intensity, higher = more binding, comparable within an allelic series); binding signal [2]: 11.2 upbm affinity estimate (log intensity, higher = more binding, comparable within an allelic series); binding signal [3]: 9.54 upbm affinity estimate (log intensity, higher = more binding, comparable within an allelic series); binding signal [16]: 11.4 upbm affinity estimate (log intensity, higher = more binding, comparable within an allelic series); binding signal [4]: 9.23 upbm affinity estimate (log intensity, higher = more binding, comparable within an allelic series); binding signal [5]: 8.6 upbm affinity estimate (log intensity, higher = more binding, comparable within an allelic series)

**Q.** Which results are given for AGAGGGGG?
**A.** binding signal [1]: 7.63 upbm affinity estimate (log intensity, higher = more binding, comparable within an allelic series); binding signal [2]: 7.93 upbm affinity estimate (log intensity, higher = more binding, comparable within an allelic series); binding signal [3]: 7.69 upbm affinity estimate (log intensity, higher = more binding, comparable within an allelic series); binding signal [4]: 7.67 upbm affinity estimate (log intensity, higher = more binding, comparable within an allelic series); binding signal [5]: 7.59 upbm affinity estimate (log intensity, higher = more binding, comparable within an allelic series)

**Q.** For CCTGGCCC, which binding signal [1] is on record?
**A.** Its binding signal is 7.75 upbm affinity estimate (log intensity, higher = more binding, comparable within an allelic series).

**Q.** What about the binding signal [2] of the same sequence?
**A.** The binding signal was 7.59 upbm affinity estimate (log intensity, higher = more binding, comparable within an allelic series).

**Q.** And the binding signal [3]?
**A.** The binding signal was 7.65 upbm affinity estimate (log intensity, higher = more binding, comparable within an allelic series).

**Q.** What about the binding signal [4] of the same sequence?
**A.** The binding signal was 7.67 upbm affinity estimate (log intensity, higher = more binding, comparable within an allelic series).

**Q.** And the binding signal [5]?
**A.** The binding signal was 7.74 upbm affinity estimate (log intensity, higher = more binding, comparable within an allelic series).

**Q.** TATTAAAA was tested. Which binding signal [1] did it give?
**A.** Its binding signal is 8.56 upbm affinity estimate (log intensity, higher = more binding, comparable within an allelic series).

**Q.** And the binding signal [14]?
**A.** The binding signal was 10.8 upbm affinity estimate (log intensity, higher = more binding, comparable within an allelic series).

**Q.** And the binding signal [15]?
**A.** The binding signal was 11.8 upbm affinity estimate (log intensity, higher = more binding, comparable within an allelic series).

**Q.** What about the binding signal [16] of the same sequence?
**A.** The binding signal was 11.8 upbm affinity estimate (log intensity, higher = more binding, comparable within an allelic series).

**Q.** And the binding signal [17]?
**A.** Its binding signal is 11.1 upbm affinity estimate (log intensity, higher = more binding, comparable within an allelic series).

**Q.** With CGAAATCA as the sequence, how does the binding signal [1] read?
**A.** Its binding signal is 8.09 upbm affinity estimate (log intensity, higher = more binding, comparable within an allelic series).

**Q.** What about the binding signal [2] of the same sequence?
**A.** Its binding signal is 9.04 upbm affinity estimate (log intensity, higher = more binding, comparable within an allelic series).

**Q.** And the binding signal [7]?
**A.** Its binding signal is 7.77 upbm affinity estimate (log intensity, higher = more binding, comparable within an allelic series).

**Q.** And the binding signal [5]?
**A.** The binding signal was 8.15 upbm affinity estimate (log intensity, higher = more binding, comparable within an allelic series).
